Where “and” joins values, the source holds several entries; their conditions need not be identical. Equal entries are not always repeated. Calls of active or inactive are those of the source.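 Rule for the calls, unless noted: active = inhibition at or above 50% relative to wild type and mutant plate controls; inactive = inhibition below 50%.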
Key:
[1] = inhibitors of TNFa-induced NFkB p65 translocation, primary screen, imaging, HUVEC, MLSMR starter and 10KST1 sets (AID 438;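 active = inhibition above 20% together with a positive visual image hit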;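 note: compound added about 3h40 before a 20 min TNFalpha stimulation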;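 for inhibition: signal is the nuclear over cytoplasmic p65 intensity ratio per well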); details: HUVEC TNFa-induced p65 nuclear translocation; cell count: measured here: nuclei count (cytotoxicity indicator), at 2.08 µM unless noted; inhibition: at 2 µM, stronger effect = higher value unless noted
[2] = reduction of polyQ htt aggregates in cells – imaging, exon1htt(103Q)mCFP cells, high-content imaging, primary screen (AID 483;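 active = visual image review flags a hit and inhibition of aggregation exceeds 20%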;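 note: compound exposure lasted 3 days before fixation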;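 for nuclei count: percent of the per-plate median nuclei count of sample wells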); details: exon1htt(103Q)mCFP cell line, aggregate imaging, at 2 µM; inhibition of aggregation: stronger effect = higher value; nuclei count: measured here: cell count, toxicity
[3] = endothelial E-selectin expression blockers – imaging, HUVEC, immunofluorescence, MLSMR starter and 10KST1 sets, primary screen (AID 487;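 active = visually confirmed hit in the image check and inhibition above 20%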;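 for inhibition: signal is fraction of cell area covered by stained E-selectin grains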;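 for nuclei count: 100% = median nuclei count of all wells on the same plate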); details: HUVEC TNFalpha-induced E-selectin immunofluorescence imaging, at 2 µM; inhibition: stronger effect = higher value; nuclei count: measured here: cell number, toxicity
[4] = Primary imaging screen for DUSP6 inhibitors that restore phospho-Erk in transfected HeLa cells, chemical complementation (AID 609;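 active = compounds giving at least 50% inhibition in the cell-based MKP-3 phosphatase rescue imaging test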;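 for inhibition: phospho-Erk level distribution per well compared with pooled transfected vehicle control wells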); details: HeLa MKP-3 transfected, phospho-Erk imaging KS statistic, at 10 µM
[5] = molecular target: Dual specificity protein phosphatase 6 (Homo sapiens) (UniProt Q16828); assay: as above; details: HeLa MKP-3 transfected, phospho-Erk imaging KS statistic, at 10 µM, stronger effect = higher value
Chain of Dual specificity protein phosphatase 6 (Homo sapiens) (Q16828 whole entry, looked up): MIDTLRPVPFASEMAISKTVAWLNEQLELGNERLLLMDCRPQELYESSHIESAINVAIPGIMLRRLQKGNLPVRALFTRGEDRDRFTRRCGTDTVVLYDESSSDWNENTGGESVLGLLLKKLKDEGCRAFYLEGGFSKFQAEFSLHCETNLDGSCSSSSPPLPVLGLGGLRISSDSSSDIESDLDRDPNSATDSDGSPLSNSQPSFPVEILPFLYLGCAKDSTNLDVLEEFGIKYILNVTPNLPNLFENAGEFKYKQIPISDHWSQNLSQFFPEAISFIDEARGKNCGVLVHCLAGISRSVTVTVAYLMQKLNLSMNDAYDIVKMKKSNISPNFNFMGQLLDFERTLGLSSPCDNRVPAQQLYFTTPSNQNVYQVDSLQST

[6] = molecular target: Voltage-gated potassium channel subunit beta-2 (Rattus norvegicus) (UniProt P62483); assay: inhibitors of rat Kvbeta2 reductase activity – biochemical, NADPH fluorescence, primary screen (AID 622;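 active = fluorescence slope higher than the sample average by over 3 SD, cut at about -0.22 in these data, passing the limit was not always enough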;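 note: slope of raw intensity against log time taken from 70 to 1610 s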); details: recombinant KvBeta, 4-cyanobenzaldehyde reduction, at 10 µM, stronger effect = higher value
Chain of Voltage-gated potassium channel subunit beta-2 (Rattus norvegicus) (P62483 whole entry, looked up): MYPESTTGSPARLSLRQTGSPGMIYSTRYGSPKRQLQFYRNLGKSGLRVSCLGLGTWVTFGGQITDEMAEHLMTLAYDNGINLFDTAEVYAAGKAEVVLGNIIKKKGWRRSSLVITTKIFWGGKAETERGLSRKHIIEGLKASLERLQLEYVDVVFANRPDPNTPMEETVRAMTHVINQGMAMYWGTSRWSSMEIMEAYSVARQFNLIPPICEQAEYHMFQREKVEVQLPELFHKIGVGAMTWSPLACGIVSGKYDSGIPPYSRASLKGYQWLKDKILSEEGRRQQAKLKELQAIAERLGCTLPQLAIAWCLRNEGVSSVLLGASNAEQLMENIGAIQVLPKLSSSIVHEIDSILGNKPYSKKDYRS

[7] = molecular target: Voltage-gated potassium channel subunit beta-2 (Rattus norvegicus) (UniProt P62483); assay: enhancers of rat Kvbeta2 NADPH turnover – biochemical, NADPH fluorescence, primary screen (AID 623;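 active = NADPH fluorescence slope more negative than the mean of all samples by about 3 SD, 99.7% confidence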;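 note: fluorescence intensity change per second fitted from 20 to 320 s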); details: Recombinant KvBeta, NADPH fluorescence decrease slope, 10 min; at 10 µM; stronger effect = lower value
[8] = molecular target: Alpha-2C adrenergic receptor (Homo sapiens) (UniProt P18825); assay: compounds altering alpha2C-coupled GIRK flux – cell-based, HEK293 alpha2C/GIRK1/2, thallium flux, primary screen (AID 624;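 active = fluorescence slope after compound addition differing from the mean of all screened samples at 99.7% confidence, in either direction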;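 note: slope of fluorescence ratio to pre-addition baseline per second over 15 to 24 s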); details: thallium flux BTC fluorescence, at 10 µM, actives lie on both sides
Chain of Alpha-2C adrenergic receptor (Homo sapiens) (P18825 whole entry, looked up): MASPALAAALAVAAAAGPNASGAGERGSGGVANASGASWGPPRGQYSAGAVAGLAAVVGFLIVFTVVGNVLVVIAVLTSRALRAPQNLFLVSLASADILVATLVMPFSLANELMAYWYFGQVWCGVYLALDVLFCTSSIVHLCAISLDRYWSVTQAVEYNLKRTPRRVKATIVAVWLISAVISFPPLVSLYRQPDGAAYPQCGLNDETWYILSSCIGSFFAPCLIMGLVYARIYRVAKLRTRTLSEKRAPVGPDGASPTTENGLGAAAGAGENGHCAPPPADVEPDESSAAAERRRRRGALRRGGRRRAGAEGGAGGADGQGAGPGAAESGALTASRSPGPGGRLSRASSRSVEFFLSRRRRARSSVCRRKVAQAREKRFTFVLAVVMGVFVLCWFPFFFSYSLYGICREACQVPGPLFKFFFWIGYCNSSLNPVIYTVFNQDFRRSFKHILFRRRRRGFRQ

[9] = inhibitors of larval lipid processing in zebrafish, primary screen, whole organism, PED6 fluorescence, gall bladder and intestine (AID 686;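 active = a full or partial loss of lipid-probe fluorescence in the fish gall bladder, intestine or both, judged by eye; inactive = no fluorescence loss, or compound toxic to the fish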;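 note: larvae 5 to 7 days old with five fish per well; signal comes from phospholipase A2 cleavage of quenched PED6 carried via bile; overnight exposure to compound and PED6 before scoring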); details: Zebrafish larvae PED6 lipid processing, fluorescence scoring
[10] = loss of swimming-algae plug formation – whole organism, Chlamydomonas reinhardtii, WT vs cilia-less mutant, absorbance, 96-well, primary screen (AID 463189); details: Chlamydomonas reinhardtii gravitaxis, OD600 absorbance, 2 days; at 10 µM; stronger effect = higher value;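 note: 0% = wild type cc124 cells in DMSO and 100% = ciliumless bld1 mutant cells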
[11] = blockers of RIG-like receptor reporter activation – cell-based, Sendai virus stimulus, luciferase, 10K MLSCN set, TLR/RLR signaling modifier project, primary screen (AID 602276;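 active = inhibition at or above 50% at 10 µM; inactive = inhibition below 50%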;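 note: firefly luciferase from ISG56 promoter only with Renilla not read in this screen; 0% = Sendai virus plus DMSO and 100% = medium plus DMSO without virus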); details: HEK293 RL24 IRF3 luciferase reporter, at 10 µM, stronger effect = higher value
[12] = TLR3 IRF3 reporter activation blockers – cell-based, poly I:C stimulus, luciferase, 10K MLSCN set, primary screen (AID 602277;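 active = inhibition of the reporter signal at or above 50%; inactive = inhibition below 50%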); details: HEK293-TLR3 RL24 IRF3 luciferase reporter, at 10 µM, stronger effect = higher value
[13] = measured here: cell density z-score
[14] = measured here: nuclear c-Myc green intensity z-score
[15] = measured here: nuclear pErk red intensity z-score, stronger effect = higher value

SMILES | cell count [1] | inhibition [1] | inhibition of aggregation [2] | nuclei count [2] [%] | inhibition [3] | nuclei count [3] [%] | z-score [4, 13] | z-score [4, 14] | z-score [4, 15] | inhibition [5] | fluorescence slope [6] | NADPH fluorescence slope [7] | slope [8] | outcome [9] | inhibition [10] | inhibition [11] | inhibition [12] | z-score ([4]; measured here: cell density z-score, cells stimulated with TPA for 15 min) | z-score ([4]; measured here: nuclear c-Myc green intensity z-score, cells stimulated with TPA for 15 min) | z-score ([4]; measured here: nuclear pErk red intensity z-score, stronger effect = higher value, cells stimulated with TPA for 15 min)
CN1[C@@H]2CC[C@H]1CC(OC(=O)C1C=Nc3ccccc31)C2 (stereo not given in full) | 619 | 0.8% (inactive) | -36% (inactive) | 99.6 | -33.8% (inactive) | 116 | -1.01 | -0.312 | 0.0205 | 8% (inactive) | -0.448 (inactive) | -6.1e-05 (inactive) | 0.00567 (inactive) | inactive | -4.66% (inactive) | -81.8% (inactive) | 52.8% (active) | – | – | –
Cc1ccc(-n2c(O)c(C=NCCN3CCOCC3)c(=O)[nH]c2=O)cc1 | 536 | -3.4% (inactive) | -17.4% (inactive) | 117 | -76.6% (inactive) | 147 | -0.809 | -1.16 | 1.01 | 6.04% (inactive) | -0.418 (inactive) | -4.9e-05 (inactive) | 0.00555 (inactive) | inactive | -5.09% (inactive) | 15.1% (inactive) | 25% (inactive) | – | – | –
CC(C)(C)OC(=O)c1c(N)n(Cc2ccco2)c2nc3ccccc3nc12 | 394 | -12.8% (inactive) | -3.4% (inactive) | 81 | -57.4% (inactive) | 127 | 0.353 | -0.801 | -1.16 | 13.4% (inactive) | -0.293 (inactive) | 5.9e-05 (inactive) | 0.00636 (inactive) | inactive | 19.2% (inactive) | 6.73% (inactive) | -1.48% (inactive) | – | – | –
COc1ccc2[nH]cc(CCN(C)C)c2c1 | 560 | -3.3% (inactive) | -16.8% (inactive) | 95.6 | -34% (inactive) | 102 | -0.633 | 0.535 | 0.345 | 3.59% (inactive) | -0.516 (inactive) | 1.6e-07 (inactive) | 0.00666 (inactive) | inactive | 12.8% (inactive) and -9.88% (inactive) | 7.44% (inactive) | 13.2% (inactive) | – | – | –
Clc1ccc(COC(Cn2ccnc2)c2ccc(Cl)cc2Cl)cc1 (stereo not given) | 571 | -2% [at 2 µM, stronger effect = higher value, 0% TNFa-plus-vehicle, 100% no-TNFa wells] (inactive) | -19.8% (inactive) | 61.4 | -14.8% (inactive) | 106 | – | – | – | 13.3% [cells stimulated with TPA for 15 min] (inactive) | -0.51 (inactive) | 4.6e-06 (inactive) | 0.00388 (inactive) | inactive; toxic [screened at 20 µM (by protocol)] | 41.7% (inactive) | 22.8% (inactive) | 32.2% (inactive) | 0.542 | 1.67 | -0.914

Reference: PubChem BioAssay
